Hsp90 Hop PPI – qHTS Assay for Disrupters of an Hsp90 Co-Chaperone Interaction; Hsp90 C-terminal peptide / TPR2A (Hop) interaction, human; Potency, µM (series often up to 57 µM), for inactives: top-dose activity change, negative = inhibition; AlphaScreen TPR2A-His6 binding biotin-Hsp90 C-terminal peptide; AID 595, 2007; 71,000 tested, 0.44% active; active = well fitted curve in either direction with a large enough effect; inconclusive = small, poorly fitted or top-dose-only effect, or another doubt; note: potency is the fitted concentration of half-maximal effect; % is set by controls: 0 for no effect and ±100 for the full control effect
UbGFP stabilizer – Ubiquitin-GFP Assay. Ubiquitin-GFP reporter cells, proteasome inhibition, GFP fluorescence; response scale: untreated = 0%, 10 µM MG-132 = 100%. Potency, µM (doses to about 45.9 µM), for inactives: at the top dose activation (GFP accumulation), most hits filed as activators. 67,000 tested, under 10 active. AID 526, 2006; active = well fitted activation curve with a large enough effect, not every such curve was filed as active; inconclusive = small, poorly fitted or top-dose-only effect, or another doubt; inactive = no such curve, though single readings can be large or run the other way; note: potency is the fitted concentration of half-maximal effect
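U2OS cells stably expressing ubiquitin(G76V)-GFP, seeded overnight in 0.5% FBS medium, were exposed to compounds (qHTS, 46 uM to 2.9 nM) for 4 hr at 37 °C. GFP-positive cells were counted by laser cytometry (488 ex/515 em), normalized between basal and 10 uM MG-132.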
Tau fil binding – qHTS Assay for Tau Filament Binding. Microtubule-associated protein tau (Homo sapiens), P10636. recombinant tau filaments, thioflavin S fluorescence, 15 h; filaments grown with octadecylsulfate alongside compound. 71,000 tested, 2% active. Potency, µM (highest dose often 57.1 µM), for inactives: at the top dose activity change, negative = inhibition;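 note: potency is the fitted concentration of half-maximal effect; % is set by controls: 0 for no effect and ±100 for the full control effect; actives lower thioflavin S fluorescence by blocking filaments or displacing dye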
Target sequence (P10636 whole entry, looked up): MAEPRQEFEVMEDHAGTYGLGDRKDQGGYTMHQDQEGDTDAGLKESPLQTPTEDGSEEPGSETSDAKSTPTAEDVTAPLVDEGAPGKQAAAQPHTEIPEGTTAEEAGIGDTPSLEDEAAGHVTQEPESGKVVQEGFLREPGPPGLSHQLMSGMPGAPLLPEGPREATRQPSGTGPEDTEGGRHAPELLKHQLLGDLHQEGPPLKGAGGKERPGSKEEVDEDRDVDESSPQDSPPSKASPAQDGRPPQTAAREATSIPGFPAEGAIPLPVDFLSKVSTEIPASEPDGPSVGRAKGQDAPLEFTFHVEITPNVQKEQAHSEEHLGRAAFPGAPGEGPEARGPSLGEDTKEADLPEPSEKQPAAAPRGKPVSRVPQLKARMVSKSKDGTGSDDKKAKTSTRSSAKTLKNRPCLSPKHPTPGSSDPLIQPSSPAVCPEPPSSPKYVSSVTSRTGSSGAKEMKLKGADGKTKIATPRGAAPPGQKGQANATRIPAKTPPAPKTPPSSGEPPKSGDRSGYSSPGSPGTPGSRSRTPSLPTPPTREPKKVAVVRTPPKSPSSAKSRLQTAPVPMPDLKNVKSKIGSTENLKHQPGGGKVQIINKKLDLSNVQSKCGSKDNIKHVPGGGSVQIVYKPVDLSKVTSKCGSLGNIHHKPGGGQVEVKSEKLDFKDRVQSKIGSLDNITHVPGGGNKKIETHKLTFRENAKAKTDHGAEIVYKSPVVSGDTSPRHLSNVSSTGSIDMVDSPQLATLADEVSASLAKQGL
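His-tagged recombinant human tau (exons 2, 3, 10; 1 uM final) fibrillized with 30 uM sodium octadecylsulfate, 15 h at 37 C, in pH 7.4 HEPES buffer with 10 uM thioflavine S and 5 mM DTT. Reduced ThS fluorescence (450/510 nm) marks activity.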
ERK AVP inh – qHTS Assay for Inhibitors of the ERK Signaling Pathway using a Homogeneous Screening Assay; HEK293-V1b, vasopressin-stimulated pERK AlphaScreen; Potency, µM (series often up to 57.5 µM), for the others: at the highest dose activity, negative = inhibition, hits mostly inhibitors; 72,000 tested, 0.99% active; AID 995, 2007; note: potency is the fitted concentration of half-maximal effect; % is set by controls: 0 for no effect and ±100 for the full control effect; nearly all actives have a fitted effect of over 55% in size
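V1b-HEK293 cells; cpd 30 min 37C; 25 nM vasopressin 5 min; lyse 10 min; AlphaScreen beads 5 hr RT. Normalized to DMSO basal and 25 nM vasopressin; AC50 by Hill fit.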
Epigenetic mod – qHTS Assay for Epigenetic Modulators | mouse C127i GFP locus derepression, cytometry, 30 h | Potency, µM (highest dose often 46.1 µM), without a hit: top-dose GFP derepression (activation) | 68,000 tested, 0.09% active; note: % of control where 0% means no effect
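Murine C127i mammary cells carrying a silenced, stably integrated CMV-driven GFP reporter were treated with compound for 30 hours at 37 C. After PBS washes, GFP-positive cells were counted by laser-scanning microplate cytometry.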
HBB splice mod – qHTS Assay for Modulators of Hemoglobin Beta Chain Splicing | HBB splicing reporter cell assay, activation; EGFP reporter with mutant IVS2-654 intron; response scale: normalised to 500 nM splice-correcting PNA | Potency, µM (doses to about 46.1 µM), inactives show at the top dose activation, hits mostly activators | 65,000 tested, 0.06% active | AID 925, 2007; note: potency is the fitted concentration of half-maximal effect; 0% is about no effect
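Compounds were applied for 2 days to HeLa EGFP-654 cells, 500/well in Optimem with 2% FCS. The reporter's EGFP is disrupted by mis-splicing of beta-globin intron IVS2-654. Readout: summed well GFP fluorescence from 488 nm laser scanning; reference was 500 nM antisense […] 654 PNA.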
* = called active by the depositor; i = inactive; ? = inconclusive; . = no result shown; [ ] = remark or other dose. An excerpt weighted towards active compounds, which were near 3% of everything screened. Unless noted, calls come from the whole dose curve; as a rule, active = well fitted curve in the direction sought with a large enough effect; inconclusive = small, poorly fitted or top-dose-only effect, or another doubt; inactive = no such curve, though single readings can be large; an effect the other way counts as inactive or inconclusive.

SMILES	Hsp90 Hop PPI	UbGFP stabilizer	Tau fil binding	ERK AVP inh	Epigenetic mod	HBB splice mod
COc1ccc(CC[N@+]2(C)COc3cc4oc(=O)cc(C)c4cc3C2)cc1OC	1%[11 µM]	4%[9.17 µM]	-4%[11.4 µM]	-11%[11.5 µM]	-4%[9.22 µM]	-1%[9.22 µM]
CCOC(=O)C(C(C)=O)c1c(Br)c(O)c(O)c2c(C(=O)c3ccc(C)cc3)coc12 (stereo unspecified)	?	-4%	10µM*	?	11%	-4%[57.5 µM]
CCOC(=O)c1c(N)sc(C(N)=O)c1C	0%	17%	1%	13µM*	2%	0%[9.22 µM]
CN1CCN(c2ccc(NC(=O)c3cccc(OCc4ccccc4)c3)cc2)CC1	-22%	2%	7.9µM*	?	0%	0%
COc1ccc2nc(NC(=O)C3CCN(S(=O)(=O)c4cccc5nsnc45)CC3)sc2c1	-18%	-7%	13µM*	6%	-1%	-1%
COc1ccc(CCNC(=O)CN2CCN(c3cccc(Cl)c3)CC2)cc1OC	1%	-1%	-1%	20µM*	-2%	0%[57.5 µM]
COc1ccc(OC)c(NC(=O)C2CCCN2C(=O)C2CCC(C)CC2)c1 (stereo unspecified)	-9%	-4%	20µM*	.	.	-1%
c1ncc(-c2ccoc2)c(NC2CC2)n1	-3%	-7%	66%	-1%	0%[9.22 µM]	1%
N#Cc1c(N)nc(N2CCCC2)c(C#N)c1-c1ccc(Cl)cc1	6%	-1%	92%	28%	-2%	0%
FC(F)(F)c1ccccc1-c1ccc2ncnc(NC3CCNCC3)c2c1	1%	3%	6%	7%	0%[9.22 µM]	0%
c1ccc(CN2CCN(CCCNc3ccc4nnc(-c5ccccc5)n4n3)CC2)cc1	-10%	3%	82%	40µM*	-2%	0%
CCCCC/C=C\C[C@H](O)/C=C\c1cccc(C[C@H](O)CCCCO)n1	-11%	2%	-4%	10%	-2%	0%
Cc1ccc([C@@H](O)c2cnc(C)n2Cc2ccccc2)cc1	0%[11 µM]	-3%[9.17 µM]	5%[11.4 µM]	-9%[11.5 µM]	7%[9.22 µM]	5%[9.22 µM]
CCO[P@]1(=O)OC[C@@H]2O[C@H](n3cnc4c(N)ncnc43)[C@H](O)[C@@H]2O1	-4%[11 µM]	3%[9.17 µM]	-1%[11.4 µM]	-17%[11.5 µM]	6%[9.22 µM]	0%[9.22 µM]
O=c1c(-c2ccc(F)c(F)c2)nc2cncnc2n1Cc1ccccc1Cl	-12%	1%	7.9µM*	?	3%[9.22 µM]	-1%
CCOC(=O)C1=C(CS(=O)(=O)c2ccccc2)NC(=O)NC1c1ccccc1OCC (stereo unspecified)	?	-6%	4%	-3%	.	-1%
OCC1OC(n2cnc3c(=S)nc[nH]c32)C(O)C1O (stereo unspecified)	.	.	.	5%	.	.
C=C[C@@](C)(O)CC[C@H]1[C@]2(C)CCCC(C)(C)[C@H]2CC[C@]1(C)O	0%	-1%	?	.	5%[9.22 µM]	.
COc1cc(C)cc2c(-c3c(O)cc(O)c4c3C[C@H](C)N[C@@H]4C)cc(-c3cc(-c4c(O)cc(O)c5c4C[C@H](C)N[C@@H]5C)c4cc(C)cc(OC)c4c3O)c(O)c12	-12%[11 µM]	-2%[9.17 µM]	4µM*	-16%[11.5 µM]	2%[9.22 µM]	2%[9.22 µM]
Nc1ccn([C@@H]2O[C@@H](CO)[C@@H](O)[C@H]2O)c(=O)n1	-10%	10%	.	-1%	-1%	1%
O=C(O)C(=Cc1ccc(-c2ccccc2)cc1)C(=O)O	-2%[11 µM]	-7%[9.17 µM]	6%[11.4 µM]	7%[11.5 µM]	9%[9.22 µM]	3%[9.22 µM]
Cc1ccc(-c2csc3nnc(SCC(=O)N4CCN(Cc5ccccc5)CC4)n23)cc1	-22%	1%	20µM*	15%	2%	.
CN(C)c1ccc(N=Cc2ccco2)cc1	?	-10%	13µM*	?	-4%	3%
CCCN1C(=O)c2cc(C(=O)NCc3cccs3)ccc2C1O (stereo unspecified)	-2%[2.3 µM]	-13%	-4%	-4%	.	-1%
CCN(CC)c1ccc2cc(-c3nnc(-c4ccncc4)o3)c(=O)oc2c1	.	.	.	.	2µM*	.
COc1ccccc1NC(=O)c1ccc(CN2CCOCC2)cc1	0%	3%	-1%	3%	2%	5%
OCC(O)CN1CCN(c2ccccc2)CC1 (stereo unspecified)	.	.	.	10%	-2%[20.6 µM]	.
CCOC(=O)Cc1csc(NC(=O)c2c(-c3ccccc3)noc2C)n1	-7%[11 µM]	5%[9.17 µM]	5%[11.4 µM]	-3%	-3%	0%[0.0738 µM]

Bioassay records deposited in PubChem BioAssay by National Center for Advancing Translational Sciences (NCATS).
